Results filed as inconclusive are left out. Active and inactive are the calls of the source. The calls were made as follows, unless noted: active = hit-call score of the fitted dose curve at least 0.9, where 1 is the maximum; inactive = score below 0.9.
Columns and labels:
[1] = target: human RAR-related Orphan Receptor gamma (RORg), RORC (gene 6097) (UniProt P51449); assay: ATG_RORg_TRANS: Attagene TRANS-FACTORIAL HepG2 Assay for human RAR-related Orphan Receptor gamma (RORg) (AID 2283011; active = hit-call score of the fitted dose curve at least 0.9, where 1 is the maximum)
Procedure, shortened: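 Activity is scored as increase in GAL4-UAS reporter mRNA over DMSO, detected by fluorescent RT-PCR and capillary electrophoresis in HepG2 cells transiently expressing a RORg-Gal4 chimera, 24 h after dosing.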

[2] = target: human Retinoid X Receptor beta (RXRb), RXRB (gene 6257) (UniProt P28702); assay: ATG_RXRb_TRANS: Attagene TRANS-FACTORIAL HepG2 Assay for human Retinoid X Receptor beta (RXRb) (AID 2283013; active = hit-call score of the fitted dose curve at least 0.9, where 1 is the maximum)
Procedure, shortened: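 Chimeric receptor-Gal4 activity was assessed in transiently transfected human HepG2 cells after 24 h exposure. Transcripts from GAL4-UAS reporters were quantified by fluorescent RT-PCR and capillary electrophoresis, with DMSO as negative control and baseline.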

[3] = read-out: Interleukin-1 alpha (IL1a), IL1A (gene 3552); assay: BSK_BE3C_IL1a: BioMAP Diversity Plus: BE3C Assay for Interleukin-1 alpha (IL1a) Biomarker Activity (AID 2283016); settings: primary human bronchial epithelial cells; actives raise or lower the signal
Procedure, shortened: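 Signal from IL-1a ELISA, taken 24 h after chemical dosing of human bronchial epithelial cells, is compared with DMSO as baseline using bidirectional curve fitting.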

[4] = read-out: Monocyte Chemoattractant Protein-1 (MCP1), CCL2 (gene 6347); assay: BSK_3C_MCP1: BioMAP Diversity Plus: 3C Assay for Monocyte Chemoattractant Protein-1 (MCP1) Biomarker Activity (AID 2283017); settings: primary human endothelial cells (HUVEC); actives raise or lower the signal
Procedure, shortened: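 Endothelial cells from human umbilical vein are dosed with chemical, cultured 24 h, then assayed for MCP-1 by ELISA; both increases and decreases are modelled against DMSO controls.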

[5] = read-out: Monocyte Chemoattractant Protein-1 (MCP1), CCL2 (gene 6347); assay: BSK_4H_MCP1: BioMAP Diversity Plus: 4H Assay for Monocyte Chemoattractant Protein-1 (MCP1) Biomarker Activity (AID 2283018); settings: primary human endothelial cells (HUVEC); actives raise or lower the signal
Procedure, shortened: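 Endothelial cells from umbilical vein were treated with test chemical, then after 24 h MCP-1 levels were quantified by ELISA; endpoint values came from bidirectional fitting with DMSO as baseline of activity.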

[6] = read-out: Human Leukocyte Antigen - DR isotype (HLADR), HLA-DRA (gene 3122); assay: BSK_3C_HLADR: BioMAP Diversity Plus: 3C Assay for Human Leukocyte Antigen - DR isotype (HLADR) Biomarker Activity (AID 2283019); settings: primary human endothelial cells (HUVEC); actives raise or lower the signal
Procedure, shortened: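 Endothelial cells from human umbilical vein are treated with test chemical; after 24 h, HLA-DR levels are measured by ELISA. Data are fitted in both directions using DMSO as the baseline.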

[7] = read-out: E-selectin (Homo sapiens) (UniProt P16581); assay: BSK_3C_Eselectin: BioMAP Diversity Plus: 3C Assay for Eselectin Biomarker Activity (AID 2283015); settings: primary human endothelial cells (HUVEC); actives raise or lower the signal
Procedure, shortened: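 Human vascular endothelium from umbilical vein is exposed to test chemicals for 24 h. E-selectin levels are read by ELISA and compared with DMSO controls.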

[8] = read-out: Interleukin-8 (IL8), CXCL8 (gene 3576); assay: BSK_3C_IL8: BioMAP Diversity Plus: 3C Assay for Interleukin-8 (IL8) Biomarker Activity (AID 2283020); settings: primary human endothelial cells (HUVEC); actives raise or lower the signal
Procedure, shortened: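 Endothelial primary cells of human umbilical vein origin are dosed with chemical; after 24 h the IL-8 biomarker is measured by ELISA, and concentration–response is fitted in both directions versus DMSO.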

[9] = target: human Thyroid Receptor alpha (THRa1), THRA (gene 7067) (UniProt P10827); assay: ATG_THRa1_TRANS: Attagene TRANS-FACTORIAL HepG2 Assay for human Thyroid Receptor alpha (THRa1) (AID 2283014; active = hit-call score of the fitted dose curve at least 0.9, where 1 is the maximum)
Procedure, shortened: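 First, HepG2 cells receive multiple GAL4-UAS reporter units and the chimeric receptor. They are then dosed for 24 h, after which RNA is reverse-transcribed, amplified, labelled, HpaI-cut and sized by capillary electrophoresis; gain relative to DMSO is scored.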

[10] = target: Retinoic acid receptor RXR-alpha (Homo sapiens) (UniProt P19793); assay: ATG_RXRa_TRANS: Attagene TRANS-FACTORIAL HepG2 Assay for human Retinoid X Receptor alpha (RXRa) (AID 2283012; active = hit-call score of the fitted dose curve at least 0.9, where 1 is the maximum)
Procedure, shortened: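 Measures exogenous chimeric NR-GAL4 activity in transfected HepG2 liver cells after 24 h of dosing. Induced reporter mRNA was detected by RT-PCR with capillary electrophoresis, and gain of signal was analysed against DMSO.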

Measured: AC50

Sequence of human Thyroid Receptor alpha (THRa1), THRA (gene 7067) (P10827 whole entry, looked up, the tested form may be a part): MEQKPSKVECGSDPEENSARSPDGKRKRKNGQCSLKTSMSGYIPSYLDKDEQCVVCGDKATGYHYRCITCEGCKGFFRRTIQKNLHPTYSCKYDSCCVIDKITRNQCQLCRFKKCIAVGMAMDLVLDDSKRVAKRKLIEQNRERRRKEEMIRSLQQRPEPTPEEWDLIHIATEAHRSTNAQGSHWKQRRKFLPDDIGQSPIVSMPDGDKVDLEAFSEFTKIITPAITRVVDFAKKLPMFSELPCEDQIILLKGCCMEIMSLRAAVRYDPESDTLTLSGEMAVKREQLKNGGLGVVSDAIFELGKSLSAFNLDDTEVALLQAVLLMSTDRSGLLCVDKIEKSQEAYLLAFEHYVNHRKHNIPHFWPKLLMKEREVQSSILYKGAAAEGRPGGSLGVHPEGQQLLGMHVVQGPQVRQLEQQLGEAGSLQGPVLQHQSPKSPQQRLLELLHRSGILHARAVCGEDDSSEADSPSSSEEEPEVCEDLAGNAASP
Sequence of human RAR-related Orphan Receptor gamma (RORg), RORC (gene 6097) (P51449 whole entry, looked up, the tested form may be a part): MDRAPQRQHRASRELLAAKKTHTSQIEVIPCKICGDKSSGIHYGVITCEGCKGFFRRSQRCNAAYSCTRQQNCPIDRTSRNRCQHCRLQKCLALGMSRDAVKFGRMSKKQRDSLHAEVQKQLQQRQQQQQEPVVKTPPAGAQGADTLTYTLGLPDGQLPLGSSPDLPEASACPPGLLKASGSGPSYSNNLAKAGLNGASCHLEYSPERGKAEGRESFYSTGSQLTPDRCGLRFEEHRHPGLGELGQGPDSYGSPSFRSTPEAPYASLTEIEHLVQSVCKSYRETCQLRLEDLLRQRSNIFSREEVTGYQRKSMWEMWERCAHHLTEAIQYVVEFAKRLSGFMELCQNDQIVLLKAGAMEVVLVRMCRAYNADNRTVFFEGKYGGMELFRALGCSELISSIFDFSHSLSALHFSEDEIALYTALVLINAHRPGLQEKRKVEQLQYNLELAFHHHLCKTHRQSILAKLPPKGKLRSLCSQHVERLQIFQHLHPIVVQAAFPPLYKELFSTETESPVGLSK
Sequence of human Retinoid X Receptor beta (RXRb), RXRB (gene 6257) (P28702 whole entry, looked up, the tested form may be a part): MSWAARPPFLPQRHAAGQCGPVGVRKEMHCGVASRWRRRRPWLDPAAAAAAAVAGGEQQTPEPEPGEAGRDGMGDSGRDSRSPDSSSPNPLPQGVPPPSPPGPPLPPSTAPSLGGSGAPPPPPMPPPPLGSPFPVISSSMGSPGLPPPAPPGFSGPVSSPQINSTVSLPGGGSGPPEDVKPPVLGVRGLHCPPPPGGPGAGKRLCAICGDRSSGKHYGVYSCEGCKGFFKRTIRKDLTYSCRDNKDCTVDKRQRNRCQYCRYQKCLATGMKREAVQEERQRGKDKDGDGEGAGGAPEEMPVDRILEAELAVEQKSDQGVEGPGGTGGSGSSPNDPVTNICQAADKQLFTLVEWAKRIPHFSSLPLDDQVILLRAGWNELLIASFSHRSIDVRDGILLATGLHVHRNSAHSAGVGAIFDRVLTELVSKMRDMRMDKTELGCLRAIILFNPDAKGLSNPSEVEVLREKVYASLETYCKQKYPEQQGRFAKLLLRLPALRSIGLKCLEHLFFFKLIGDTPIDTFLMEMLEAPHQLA
Sequence of E-selectin (Homo sapiens) (P16581 whole entry, looked up): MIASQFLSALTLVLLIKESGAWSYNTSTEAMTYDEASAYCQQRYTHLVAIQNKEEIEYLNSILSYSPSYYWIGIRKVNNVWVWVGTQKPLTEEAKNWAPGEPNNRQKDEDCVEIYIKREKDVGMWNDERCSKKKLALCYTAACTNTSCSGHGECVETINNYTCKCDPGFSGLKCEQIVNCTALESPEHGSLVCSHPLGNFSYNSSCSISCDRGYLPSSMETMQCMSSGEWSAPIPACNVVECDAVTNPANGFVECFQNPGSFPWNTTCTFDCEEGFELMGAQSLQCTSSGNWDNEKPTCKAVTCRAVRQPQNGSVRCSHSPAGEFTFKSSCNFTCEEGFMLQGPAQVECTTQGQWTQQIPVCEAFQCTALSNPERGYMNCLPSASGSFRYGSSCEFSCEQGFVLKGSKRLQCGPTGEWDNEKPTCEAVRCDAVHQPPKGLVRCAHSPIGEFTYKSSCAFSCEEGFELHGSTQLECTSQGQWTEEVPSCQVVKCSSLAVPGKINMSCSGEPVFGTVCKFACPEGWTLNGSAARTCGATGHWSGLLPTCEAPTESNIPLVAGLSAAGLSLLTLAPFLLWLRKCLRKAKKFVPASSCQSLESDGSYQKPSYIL
Sequence of Retinoic acid receptor RXR-alpha (Homo sapiens) (P19793 whole entry, looked up, the tested form may be a part): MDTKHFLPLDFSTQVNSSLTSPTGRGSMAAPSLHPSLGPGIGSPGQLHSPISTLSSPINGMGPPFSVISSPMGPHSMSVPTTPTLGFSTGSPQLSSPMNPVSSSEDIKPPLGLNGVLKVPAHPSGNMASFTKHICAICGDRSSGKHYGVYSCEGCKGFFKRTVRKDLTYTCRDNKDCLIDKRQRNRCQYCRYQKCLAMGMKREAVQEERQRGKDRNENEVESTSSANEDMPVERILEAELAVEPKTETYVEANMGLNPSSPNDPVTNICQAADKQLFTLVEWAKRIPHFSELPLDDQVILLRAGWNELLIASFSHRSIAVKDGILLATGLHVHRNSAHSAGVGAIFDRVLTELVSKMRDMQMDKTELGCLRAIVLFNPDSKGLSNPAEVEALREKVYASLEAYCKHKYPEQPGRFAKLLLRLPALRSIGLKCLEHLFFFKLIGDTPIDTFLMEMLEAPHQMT

CC(C)N(Cc1ccccc1)C(=O)C(C)(C)C
inactive: [1] | [2] | [3] | [4] | [5] | [6]

CCOc1cccc(C2(N3CCN(c4ccccc4)CC3)CCC(C)CC2)c1 (stereo not given)
inactive: [1] | [2] | [7] | [3] | [4] | [5] | [6] | [8]

CC(O)CCO (stereo not given)
inactive: [1] | [9] | [7] | [3] | [4] | [5] | [6]
active: [2] 6.17 µM

Nc1ccc(Cc2ccc(N)cc2)cc1
inactive: [1] | [10] | [9] | [7] | [3] | [4] | [5] | [6] | [8]

N#CC(Br)(Br)C(N)=O
active: [2] 10 µM
inactive: [1] | [9] | [7] | [3] | [4] | [5] | [6] | [8]

O=[N+]([O-])C(Br)(CO)CO
active: [7] 32.6 µM | [4] 30.5 µM | [5] 28.9 µM | [6] 16.5 µM | [8] 35.8 µM
inactive: [1] | [10] | [2] | [9] | [3]

O=C(O)C1C2CCC(O2)C1C(=O)O (stereo not given)
inactive: [1] | [10] | [2] | [9] | [3] | [4] | [5] | [6] | [8]

Nc1ccc(Oc2ccc(N)cc2)cc1
inactive: [1] | [10] | [7] | [3] | [4] | [5] | [6] | [8]

Cc1ccc([N+](=O)[O-])cc1
inactive: [10] | [2] | [9] | [3] | [4] | [5] | [6] | [8]

CCCCCCCCOC(=O)c1ccc(C(=O)OCCCCCCCC)c(C(=O)OCCCCCCCC)c1
inactive: [10] | [7] | [3] | [4] | [5] | [6]
active: [2] 65.4 µM

c1ccc2c(c1)-c1cccc3cccc-2c13
active: [2] 31.2 µM
inactive: [10] | [9] | [7] | [3] | [4] | [5] | [6]

Clc1ccc(Cl)c(Cl)c1
inactive: [1] | [7] | [3] | [4] | [5] | [6]

Cc1cc(N=Nc2ccccc2C)ccc1N
active: [4] 10.8 µM | [6] 27.5 µM | [8] 20 µM
inactive: [10] | [2] | [9] | [7] | [3] | [5]

Brc1ccc(Oc2ccccc2)cc1
inactive: [10] | [3] | [4] | [5] | [6]
active: [2] 69.7 µM | [7] 30.9 µM

C[C@]12C=CC3=C4CCC(=O)C=C4CC[C@H]3[C@@H]1CC[C@@H]2O
active: [6] 20 µM
inactive: [10] | [2] | [9] | [3] | [4] | [5] | [8]

Nc1cc(Cl)cc(C(=O)O)c1Cl
inactive: [1] | [9] | [3] | [4] | [5] | [6] | [8]

ClC1=C(Cl)C2(Cl)C3C(Cl)C=CC3C1(Cl)C2(Cl)Cl (stereo not given)
inactive: [10] | [2]
active: [7] 26.8 µM | [3] 28.6 µM | [4] 30 µM | [5] 24.1 µM | [6] 22.7 µM

CCN(CC)N=O
inactive: [1] | [9] | [3] | [4] | [5] | [6] | [8]

ClCCOCCCl
inactive: [10] | [2] | [9] | [7] | [3] | [4] | [5] | [6] | [8]
